Vaccinia pol inh: inhibitors of vaccinia virus processive DNA synthesis (E9 polymerase). normalized absorbance, % (concentration not given with the values). AID 493162. 46,000 compounds, 0.94% hits. in vitro processive DNA synthesis, absorbance read-out; active compounds read low; in the data active = normalized absorbance mostly below about 85%, no sharp cut-off; inactive = mostly above about 86%
* hit, by the source's call. Many of the other results were omitted from the sample, so hits are more common in it than they were.

SMILES | Vaccinia pol inh
NS(=O)(=O)c1ccc(Cl)cc1Sc1ccccc1C(=O)O | 86
COc1ccc2nc(Nc3ccccc3)sc2c1 | 96
NNc1ccc(Cl)c(Cl)c1 | 85
O=C1CC(c2ccccc2)N=C(SCC(=O)Nc2ccccc2)N1 (centres undefined) | 99
O=C(NCCc1ccccc1)C1c2ccccc2-c2ccccc21 | 100
CCNc1nc(SCc2ccc(Cl)cc2)nc2sc3c(c12)CCN(C)C3 | 53*
NCCCc1nc2ccc(Cc3ccc4nc(CCCN)[nH]c4c3)cc2[nH]1 | 77
C=CCn1c(/N=C/c2ccc(Cl)cc2)nc2ccccc21 | 100
CN(C)/C=C/C(=O)c1ccc2c(c1)CCO2 | 98
Cn1c(P(C)(=O)O)nc2ccccc21 | 100
O=C(Cc1ccccc1)OCc1nc2ccccc2s1 | 98
COC(=O)CSC1=C(C#N)C(=O)NC(/C=C/c2ccccc2)S1 (centres undefined) | 94
CC1Cc2ccccc2N1C(=O)c1cc(Cl)cc(Cl)c1 (centres undefined) | 93
Cc1ccccc1C(=O)ON1CCCc2ccccc21 | 100
S=c1[nH]c(=S)c2cnc(N3CCc4ccccc43)nc2[nH]1 | 98
O=C(NCc1ccccc1)C(=O)c1c(O)[nH]c2ccccc12 | 102
COc1ccc(NC(=O)CNc2cccc3c2CCCC3)cc1 | 108
CC(C)Nc1cc(Br)c2noc3c2c1C(=O)c1ccccc1-3 | 100
CCN1C=C/C(=C\c2cc[n+](CC)c3ccccc23)c2ccccc21 | 65*
CC(C)C(=O)Nc1c2c(nn1C(C)(C)C)CS(=O)C2 (centres undefined) | 100
Cc1c(CN(C)C)c2c(n1Cc1ccccc1)C(=O)c1ccc(Br)cc1-2 | 68*
COc1cccc(C2(c3ccc(O)cc3)CCCC2)c1 | 99
COc1ccc(-c2cc(=O)c3cc(OC(=O)Cc4ccccc4)ccc3o2)cc1 | 100
COc1ccc(C[N+](C)(C)C2CCCCC2)cc1OC | 105
Nc1nccc(-c2ccco2)n1 | 98
SMILES | Vaccinia pol inh
CCN(CC)S(=O)(=O)c1ccc(-c2nc3ccccc3s2)cc1 | 99
CC(=O)Nc1cccc(-c2nc3ccccc3[nH]2)c1 | 90
CCn1cc(C(=O)NN)c(=O)c2cc(F)c(N3CCCC3)cc21 | 100
O=C(c1[nH]c2ccccc2c1Sc1ccc(Cl)cc1)N1CCCC1 | 97
c1ccc(CNc2c3c(nc4nncn24)CCC3)cc1 | 104
COc1ccc(OCC2c3cc(OC)c(OC)cc3CCN2C(=O)C(C)C)cc1 (centres undefined) | 96
Oc1ccc(Br)cc1C=Nc1cc2c(cc1Br)OCCO2 | 100
C=C1C(C(=O)NCc2ccco2)C1C(=O)NCc1ccco1 (centres undefined) | 56*
CC(=O)n1c2ccc(C)cc2c2nc3ccccc3nc21 | 93
Cc1ccc2c(c1)c1nc3ccccc3nc1n2CC(=O)O | 75
CCN1CCCC1CNC(=O)c1noc2c1COc1ccc(C)cc1-2 (centres undefined) | 63*
Clc1ccc2oc(-c3ccccc3)cc(=NCC3CCCO3)c2c1 (centres undefined) | 59*
CN(c1ccccc1C(=O)O)S(=O)(=O)c1ccc2c3c(cccc13)C(=O)N2 | 50*
Cn1c(=O)oc2cc(S(=O)(=O)NCCCN3CCN(c4cccc(Cl)c4)CC3)ccc21 | 102
O=C1CSC(=S)N1/N=C/c1cccnc1 | 102
CC(C)C1Cc2c(sc3nc(SCc4ccc(Cl)c(Cl)c4)nc(N)c23)CO1 (centres undefined) | 100
Clc1ccc2oc(-c3ccccc3)cc(=NCc3ccco3)c2c1 | 90
CCOC(=O)c1c(NC(C)=O)sc(Br)c1-c1ccc(C)cc1 | 89
COc1ccc(C2=NCC(C)(C)CO2)cc1OC | 99
Cc1ccc(C)c(CSc2nncn3c2cc2occc23)c1 | 91
Cc1cc2cc(CNC(=O)c3ccc4ccccc4c3)ccc2[nH]1 | 104
Cc1ncc(CN2CCOCC2)c(N)n1 | 101
Cc1ccc(-c2nc3ccccc3s2)cc1 | 71*
O=C1/C(=C\c2ccc(Br)o2)CC/C1=C/c1ccc(Br)o1 | 19*
CCOc1ccc(-c2nc3ccc(-c4nc5ccc(N6CCN(C)CC6)cc5[nH]4)cc3[nH]2)cc1 | 23*
SMILES | Vaccinia pol inh
CC(C)(C#N)N1CCN(C(c2ccccc2)c2ccccc2)CC1 | 84
CCS(=O)(=O)N1CCN=C1SCc1ccccc1C | 78*
CN(C)c1ccc(/C=C2/S/C(=N/O)NC2=O)cc1 | 100
C=CCN1C(=O)/C(=C2/C(=O)N(CC(=O)Nc3ccccc3Cl)c3ccccc32)SC1=S | 104
COc1ccc(Oc2ccc(/C(N)=C/C#N)cc2)cc1 | 104
CN(C)c1ccc(N/C=C2/CCCC2=O)cc1 | 100
Cc1ccc2oc(-c3ccccc3)cc(=NCCN3CCOCC3)c2c1 | 72*
Cc1c(O)c(CN2CCOCC2)cc2c(-c3ccccc3)cc(=O)oc12 | 100
COC(=O)c1cccc(NC(N)=S)c1 | 97
COc1ccc2c(C)cc(SCc3c(C)noc3C)nc2c1 | 87
CC1CC(=O)c2cnc(N3CCc4ccccc43)nc2C1 (centres undefined) | 100
O=C(O)c1c2ccccc2cc2ccccc12 | 100
O=C(NCc1ccc(-c2nc3ccccc3s2)cc1)c1cccnc1 | 102
c1cc(CNCCN2CCOCC2)ccn1 | 77
Oc1ccc(Cl)cc1Sc1cc(Cl)ccc1O | 77*
O=C(O)CCP(=O)(O)CN1CCCCCC1 | 100
CC(C)(C)c1csc(-c2ccc(-c3cccs3)s2)n1 | 100
CC1(C)Cc2ccccc2/C(=C/C(=O)Nc2ccccc2)N1 | 86*
CCOC(=O)c1cnc2ccc(C(=O)OC)cc2c1NCCN(C)C | 52*
NS(=O)(=O)c1ccc2c3c(cccc13)C(=O)N2 | 96
CCOc1ccc2nc(/N=C/c3ccccc3O)sc2c1 | 100
COc1ccc(Cc2nccc3cc(OC)c(OC)cc23)cc1OC | 97
CN1CCN(c2ccc(Nc3ccnc4cc(Cl)ccc34)cc2Cl)CC1 | 100
CN(C)/C=C/C=C1C(=O)CCCC1=O | 45*
c1ccc(-c2nnc(-c3ccccc3)o2)cc1 | 99
SMILES | Vaccinia pol inh
O=c1c2ccccc2c(C=NCc2cccnc2)c(O)n1-c1ccccc1C(F)(F)F | 104
c1ccc(CNc2ccc3c(ccc4c5ccccc5[nH]c34)n2)cc1 | 54*
CCOC(=O)c1c(C)n(C)c2ccc(OCCN(C)C)cc12 | 65*
c1ccc(Cn2cc(CN3CCN(c4ccccc4)CC3)c3ccccc32)cc1 | 81
COc1cc2c(cc1OC)CN(C(=O)c1ccco1)CC2 | 102
O=S(=O)(c1ccccc1)N(c1ccccc1)c1ccccc1 | 101
CCC1=C(C)/C(=C\c2[nH]c(C)c(CC)c2C)N=C1C | 95
c1ccc(CCNc2nc3ccccc3s2)cc1 | 101
O=C(NCC1CCCO1)c1cn(-c2ccccc2)nc1-c1cccs1 (centres undefined) | 93
COc1ccccc1OCCn1cc(/C=C2/SC(=S)NC2=O)c2ccccc21 | 100
O=C(/C=C1/Sc2ccccc2N(Cc2ccc(F)cc2)C1=O)NCc1ccccc1 | 104
Cc1cc(Nc2cccc(Cl)c2)nc2ccc(NC(=O)c3ccccn3)cc12 | 101
CCN(CC)c1ccc(CN2CCN(Cc3ccccc3)CC2)cc1 | 98
COC(=O)c1c[nH]n2c(=O)c3c(nc12)CCC3 | 107
Cc1ccc(-c2c(C#N)c(N)n(C)c(=O)c2C#N)c(C)c1 | 100
COc1ccc(Cl)cc1S(=O)(=O)NCCN1CCOCC1 | 95
